From PubChem BioAssay AID504332 (National Center for Advancing Translational Sciences (NCATS), 2011)
Out of some 350,000 compounds screened, about 31,000 (8.9%) were called active. About 15% were inconclusive and are not listed. The list comes from a sample in which actives are over-represented; it also holds similar structures and randomly drawn compounds. Entries that show only a call come without a potency. A number with no mark means an inactive call. Calls come from the whole dose curve; as a rule, active = well fitted inhibition curve with a large enough effect; inconclusive = small, poorly fitted or top-dose-only effect; inactive = no such curve, though single readings can be large or run the other way.
Note: nearly all actives have a fitted effect of over 75% in size.
Potency is the fitted concentration of half-maximal effect.

These molecules were tested against Histone-lysine N-methyltransferase EHMT2 (Homo sapiens) (UniProt Q96KQ7) (assay: qHTS Assay for Inhibitors of Histone Lysine Methyltransferase G9a). Settings: G9a H3K9 monomethylation, AlphaScreen, 2 h; series mostly up to 59 µM.
Sequence of Histone-lysine N-methyltransferase EHMT2 (Homo sapiens) (Q96KQ7 913-1193 limits assumed): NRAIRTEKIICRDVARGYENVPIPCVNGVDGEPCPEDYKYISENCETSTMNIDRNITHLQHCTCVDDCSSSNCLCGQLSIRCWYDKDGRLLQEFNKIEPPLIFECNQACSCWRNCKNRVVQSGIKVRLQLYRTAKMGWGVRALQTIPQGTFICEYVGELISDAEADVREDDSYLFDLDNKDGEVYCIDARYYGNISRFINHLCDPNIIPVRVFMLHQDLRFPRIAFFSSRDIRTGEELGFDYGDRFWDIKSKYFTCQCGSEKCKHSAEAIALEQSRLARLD
Method in brief: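 Methyltransferase reactions run at room temperature for 2 h (20 nM enzyme, 500 nM biotin-H3K9 peptide, 20 uM SAM) after a 15 min compound preincubation; product detected by AlphaScreen beads and anti-H3K9me1 antibody.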
In the case of `Cc1n[nH]c(=O)c2c(NC(=O)COC(=O)c3ncc(Cl)c(Cl)c3Cl)oc(C)c12`, the activity, negative = inhibition is reported as 5.9% [at 0.501 µM]. In the case of `Brc1ccc(-c2nn[nH]n2)cc1`, the Potency is reported as “inactive”. `Cn1c(=O)[nH]c(=O)c2c1nc(N1CCCCCC1)n2CC(=O)c1ccccc1` was tested, and the Potency was “inactive”. In the case of `CN(C)CCCNC(=O)c1ccc2[nH]c3ccccc3c2c1`, the activity, negative = inhibition is reported as 38.1% [at 0.501 µM]. In the case of `O=C(NCCN1CCOCC1)c1ccc2c(c1)ncn2C1CCCC1`, the Potency is reported as “inactive”. `COc1ccccc1C(CNC(=O)c1cccc(NS(=O)(=O)c2ccc(Br)cc2)c1)N(C)C` (stereo unspecified) was tested, and the Potency was “inactive”. `O=C(NCc1ccccc1)C1CCN(S(=O)(=O)c2ccc3[nH]c(=O)ccc3c2)CC1` was tested, and the Potency was “inactive”. `Cc1c(Cl)cccc1NC(=O)C1CCCN(c2ncnc3onc(C)c23)C1` (stereo unspecified) was tested, and the Potency was “inactive”. With `CCc1ccccc1NC(=O)CN(C)C(=O)COc1ccc(C)nc1[N+](=O)[O-]` the Potency was “inactive”. With `COc1ccc(-c2csc(-c3c(N)c(C(=O)c4ccc(OC)c(OC)c4)n4ccccc34)n2)cc1` the Potency was “inactive”. With `COc1ccc(OCCCn2c(C3CC(=O)N(c4ccc(F)cc4)C3)nc3ccccc32)cc1` (stereo unspecified) the Potency was “inactive”. In the case of `CCOc1ccc(C(=O)Nc2cc(OC)ccc2OC)cc1`, the Potency is reported as “inactive”. `CC1CCN(C(=O)c2cccc(S(=O)(=O)N3CCCc4ccccc43)c2)CC1` gave an activity, negative = inhibition of 10.4% [at 2.33 µM]. With `CCOC(=O)c1c(S(=O)(=O)N2CCCC(C(=O)NCc3ccc(F)cc3)C2)c(C)n(CC)c1C` (stereo unspecified) the Potency was “inactive”. In the case of `COc1cc(C(=O)Nc2cc(C(F)(F)F)ccc2-n2cncn2)cc(OC)c1OC`, the Potency is reported as “inactive”. For `O=C(O)c1cc2c(cc1NC(=O)c1c(F)cccc1Cl)OCCCO2`, the Potency was “inactive”. In the case of `COc1ccc(OCCn2ccnc2C)cc1`, the Potency is reported as 8.91 µM (active). With `CCc1ccc(C(=O)NNC(=O)C2CCN(c3ncnc4sc(C)c(C)c34)CC2)cc1` the Potency was “inactive”. `CC(=O)NNC1=Nc2ccccc2N(C)C(C)C1` (stereo unspecified) was tested, and the Potency was 31.6 µM (active). For `CCOC(=O)c1c(NC(=O)CSc2nnc(CNc3ccc(C)cc3C)o2)sc(C)c1C`, the Potency was “inactive”. In the case of `O=C(CN1C(=O)COc2ccc(Cl)cc21)N1CCOCC1`, the Potency is reported as “inactive”. With `CCCc1nnc(NC(=O)CCC(=O)NC2CC2)s1` the activity, negative = inhibition was -1.79% [at 102 µM]. With `COc1ccc(-n2nnnc2CNC(=O)c2ccc3ccccc3c2)cc1` the Potency was “inactive”. With `Cc1ccc(Cc2nc3ccccc3nc2SCC(=O)Nc2cccc(C(F)(F)F)c2)cc1` the Potency was “inactive”. With `CC(=N\NC(=O)c1cc(Br)ccc1O)/C(=N/O)C(=O)Nc1ccccc1` the Potency was “inactive”. `COc1ccc(C2/C(=C(/O)c3ccc(OC(C)C)cc3)C(=O)C(=O)N2CCCN2CCOCC2)cc1` (stereo unspecified) was tested, and the Potency was 44.7 µM (active).
